rTrxR1 inhibitor = qHTS Assay for Inhibitors of Mammalian Selenoprotein Thioredoxin Reductase 1 (TrxR1): qHTS. Thioredoxin reductase 1, cytoplasmic (Rattus norvegicus), O89049. recombinant rTrxR1, NADPH fluorescence consumption, selenite substrate. 390,000 compounds, 1% hits. Potency, µM (highest dose often 114 µM), without a hit: top-dose activity change, negative = inhibition, hits mostly inhibitors; note: potency is the fitted concentration of half-maximal effect; nearly all actives have a fitted effect of over 65% in size
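Rat TrxR1 (90 nM in the dispensed reagent) was pre-reduced with 400 uM NADPH for 5 min at room temperature, then incubated with compound for 15 min. After 400 uM selenite was added, NADPH fluorescence (Ex 340/Em 450 nm) was followed for 8 min.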
GALK inhibitor = qHTS Assay for Inhibitors of Human Galactokinase (GALK) | P51570 | Purified GALK, Kinase-Glo residual ATP luminescence | Potency, µM (highest dose often 57.5 µM), without a hit: at the top dose activity change, negative = inhibition, most hits filed as inhibitors | 270,000 compounds, 0.007% hits | AID 1868, 2009; note: potency is the fitted concentration of half-maximal effect
Target sequence (P51570 whole entry, looked up): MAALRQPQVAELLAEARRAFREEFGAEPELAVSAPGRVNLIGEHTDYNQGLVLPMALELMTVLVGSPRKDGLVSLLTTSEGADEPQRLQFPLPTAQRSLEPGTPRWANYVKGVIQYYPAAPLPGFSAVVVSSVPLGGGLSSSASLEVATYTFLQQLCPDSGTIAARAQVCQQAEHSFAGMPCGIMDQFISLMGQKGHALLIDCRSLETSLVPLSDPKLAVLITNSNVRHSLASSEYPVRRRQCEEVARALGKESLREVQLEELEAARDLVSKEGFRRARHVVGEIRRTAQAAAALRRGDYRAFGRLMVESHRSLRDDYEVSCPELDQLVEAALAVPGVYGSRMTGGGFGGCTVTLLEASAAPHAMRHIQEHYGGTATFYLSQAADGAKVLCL
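5 nM enzyme, 35 uM ATP, 100 uM galactose, 20 mM HEPES pH8.0, 5 mM MgCl2; 1 h RT; residual ATP by Kinase-Glo Plus luminescence, qHTS format.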
PI4K2A block = qHTS for small molecular inhibitors of PI4K2A; Phosphatidylinositol 4-kinase type 2-alpha (Homo sapiens), Q9BTU6; purified PI4K2A, ADP-Glo luminescence, 1 h; stronger effect = lower value; activity change, negative = inhibition, % at 76.9 µM; 420,000 compounds, 0.13% hits; AID 1346378, 2018; in the data active = activity change below about -50%; inconclusive = mostly about -30% to -49%;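 note: -100% = wells without enzyme as full effect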
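ADP-Glo luminescence measured ADP generated by PI4K2A enzyme (4 ug/mL before mixing) with 1.2 mM PI substrate (pre-mix) and 300 microM ATP (pre-mix). Tris pH7.5 buffer with MgCl2, Triton X-100; 1 h reaction at ambient temperature.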
TrxR1 substrate = qHTS Assay for Substrates of Mammalian Selenoprotein Thioredoxin Reductase 1 (TrxR1): qHTS; 390,000 compounds, 0.01% hits; purified TrxR1 substrate turnover, NADPH consumption readout; Thioredoxin reductase 1, cytoplasmic (Rattus norvegicus), O89049; Potency, µM (titrated, usually from 114 µM), for inactives: top-dose activity change, negative = substrate turnover; note: potency is the fitted concentration of half-maximal effect; nearly all actives have a fitted effect of over 50% in size
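Rat TrxR1, dispensed at 90 nM, was prereduced with 400 uM NADPH (final) for 5 min at ~22 deg C, then incubated with compound 15 min before 400 uM selenite. A first-read NADPH fluorescence drop versus no-compound background flagged substrates.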
Numbers without * were called inactive; i = inactive; u = inconclusive; x = not tested or not shown; [ ] = another dose, or the depositor's remark. Only some compounds are listed: those with a hit (about 1.1% of all), similar ones and a draw of the others. Unless noted, calls come from the whole dose curve; as a rule, active = well fitted curve in the direction sought with a large enough effect; inconclusive = small, poorly fitted or top-dose-only effect, or another doubt; inactive = no such curve, though single readings can be large; an effect the other way counts as inactive or inconclusive. Unless noted, % is set by controls: 0 for no effect and ±100 for the full control effect.

SMILES | rTrxR1 inhibitor | GALK inhibitor | PI4K2A block | TrxR1 substrate
COc1ccc(C(=O)CCc2ccccc2)c(O)c1 | 22% | x | -1 | 0%
OC[C@]1(O)OC[C@@H](O)[C@H](O)[C@@H]1O | x | x | 1 | x
COC(=O)c1ccc(CCc2cc(O)c(Br)cc2O)cc1 | 22µM* | x | 6 | 0%
Cc1cc(C)n(C(C[N+](=O)[O-])c2ccc(Cl)cc2)n1 (stereo not given) | 5.6µM* | -5% | 0 | 4%
Cc1ccc(N2C(=O)CC(Nc3ccc(Cl)c(S(=O)(=O)N(C)C)c3)C2=O)c(C)c1 (stereo not given) | 50µM* | 0% | -3 | 5%
O=C1C=C(NC2=CC3OC(c4ccccc4)OCC3OC2=O)CCC1 (stereo not given) | 8.9µM* | 0% | -6 | -12%
CC(C)CN(C)c1nc(N)c(C(=O)N=C(N)N)nc1Cl | -3% | x | x | x
COc1ccc2c(c1OC)C(=O)N1c3ccccc3C(=O)N(c3ccccc3F)C21 (stereo not given) | 2% | 1% | -1 | -1%
COc1ccc(-n2c(SCC(=O)Nc3nnc(C)s3)nc3c([nH]c4ccccc43)c2=O)cc1 | 20%[57.1 µM] | x | 3 | -1%[57.1 µM]
C/C(CCc1oc2ccc(Br)cc2c1-c1ccc(C)o1)=N/O | 18µM* | x | -2 | 5%
CC1=C(C(N)=O)C(c2cccs2)n2ncnc2N1 (stereo not given) | 20% | -1% | -4 | 21%
CSc1ccc(/C=C2\C=C(C(O)c3ccc(SC)cc3)c3ccccc32)cc1 (stereo not given) | -6% | x | x | -6%
Cc1ccc(C)c(N2CCN(C(=O)C3CCN(S(=O)(=O)c4cccc5nsnc45)CC3)CC2)c1 | -14%[57.1 µM] | -2% | -61* | -11%
O=[N+]([O-])c1ccc(S(=O)(=O)CC(CN2CCCCC2)N2CCCCC2)cc1 (stereo not given) | 2.5µM* | -1% | 4 | -6%
C/C=C\C=C/C(=O)Nc1cccc(C2=NOC3(C2)C[C@@H](C(N)=O)N(C(=O)C2(C)CC2)C3)c1 (stereo not given in full) | 28µM* | -1% | -9 | 3%
COc1ccc(OCC(=O)Nc2c(C(=O)N3CCN(C)CC3)oc3ccccc23)cc1 | 12%[57.1 µM] | 2% | 2 | 2%[57.1 µM]
COc1ccc(OCCOC(=O)CN2C(=O)NC3(CCCC3)C2=O)cc1 | -4% | x | -8 | -2%
Nc1ccc(-c2ccc(N)c([N+](=O)[O-])c2)cc1[N+](=O)[O-] | 3% | 6% | -3 | -4%
COc1ccc(OC)c(C2C(C(C)=O)=C(O)C(=O)N2CCN2CCOCC2)c1 (stereo not given) | -27% | 3% | -3 | -1%
Cc1c(O)c2c(c(C(=O)/C=C/c3ccccc3)c1O)OC(C)(C)C=C2 | u | x | x | -5%
O=c1cc(-c2ccc(O)cc2)oc2c(O)c(O)c(O)c(O)c12 | 16µM* | x | -22 | -15%
CC(C)CCCC(C)NCCC(C)C (stereo not given) | x | x | -1 | x
COc1cc(Cl)c(C)cc1NC(=O)CSc1cc(-c2ccccc2)nc(C)n1 | 20% | x | -2 | 6%
COc1ccc(C(C)=O)cc1COC(=O)c1c(C)noc1C | 35µM* | 1% | -5 | -5%
Cc1cc(C(=O)N/N=C/c2ccco2)n[nH]1 | -5%[57.1 µM] | 8% | 4 | -4%[57.1 µM]
SMILES | rTrxR1 inhibitor | GALK inhibitor | PI4K2A block | TrxR1 substrate
Cc1cc(C)cc(C(=O)NC(=S)Nc2cccnc2)c1 | 45µM* | 6% | 1 | 4%
CN(C)CCNC(=O)C(c1ccccc1)c1ccccc1 | 21% | -5% | -11 | 0%
COC(=O)/C=C\C(=O)OC | x | x | -1 | x
O=C(/C=C/c1ccco1)Nc1ccc(C(=O)N2CCOCC2)cc1 | 40µM* | 3% | 0 | -10%
CCCOC(=O)c1ccc(-c2ccc(C=O)o2)cc1 | 32µM* | 0% | -2 | 74%
CCCCc1c(C)nc2c(-c3ccc(OC)cc3)c(C)[nH]n2c1=O | 7% | x | 0 | -2%
COc1ccccc1N=Cc1nc(-c2ccccc2)oc1OC(C)=O | -35%[57.1 µM] | 0% | 22 | -8%[57.1 µM]
CCCCc1cc(=O)oc2c(CN3CCCC3)c(O)c(Cl)cc12 | u | 0% | 0 | i
COc1ccc(NC(=O)CCS(=O)(=O)c2nc(-c3cccs3)cc(C(F)(F)F)n2)cc1 | 13µM* | x | 1 | 13%[2.29 µM]
Cc1cc(NS(=O)(=O)c2ccc(NC(NC(=O)C(C(F)(F)F)C(F)(F)F)(C(F)(F)F)C(F)(F)F)cc2)no1 | 10µM* | -6% | -5 | 4%[57.1 µM]
Cc1nn(-c2cccc(Cl)c2)c2nc(-c3ccco3)cc(C(=O)O)c12 | 50µM* | -7% | -2 | 51%
Nc1ccc2nc(-c3ccc(Cl)cc3)[nH]c2c1 | 28% | 2% | -2 | 229%
COc1ccc(C(=O)Cn2c(C)nc([N+](=O)[O-])c2Br)cc1 | 18µM* | -4% | -1 | 14%[57.1 µM]
CCCCCCCCNS(=O)(=O)CCNC1CC1 | 45µM* | x | 3 | -5%
c1ccc(N2CCN(c3nc4ccccc4n4cnnc34)CC2)cc1 | 14% | 2% | 3 | 43%
CCCN(CCC)c1nn2c(=O)c(C(=O)NCc3cc(Br)ccc3OC)cnc2s1 | 6%[57.1 µM] | x | 0 | -2%[57.1 µM]
O=C(CSc1nnc(SCc2ccccc2)s1)N/N=C/C=C\c1ccco1 | 45µM* | 0% | -22 | -2%
CCc1ccccc1NC(=O)C(=O)NCC(c1cccnc1)N1CCN(c2ccccc2F)CC1 (stereo not given) | -22% | x | 3 | -9%
Cc1cccc(C(=O)NC2CCN(C(=O)NCc3ccccc3)CC2)c1 | 25µM* | -3% | 2 | 1%[57.1 µM]
O=C(CCCN1C(=O)S/C(=C/C=C/c2ccccc2)C1=O)Nc1ccc(C(=O)O)cc1 | 79µM* | -2% | -8 | -5%
O=[N+]([O-])C(/C=C(/Cl)[N+](=O)[O-])=C(N1CCCCC1)N1CCCCC1 | 7.9µM* | 5% | 1 | -10%[57.1 µM]
O=C(Cc1ccc([N+](=O)[O-])cc1)N/N=C/c1ccc([N+](=O)[O-])o1 | 14µM* | 8% | -2 | -3%
CN(C)S(=O)(=O)c1cccc(NC(=O)C2Cc3ccccc3CN2C(=O)c2ccco2)c1 (stereo not given) | 56µM* | 1% | -12 | 4%
CCCCOCCCNC(=O)C[C@@H]1C(=O)N(Cc2ccc(OC)cc2)/C2=C/CCCCC[C@@]21C(=O)OCC | x | x | -1 | x
COc1cc2nc(CC(O)c3nc4cc(OC)c(OC)cc4[nH]3)[nH]c2cc1OC (stereo not given) | 25% | x | x | 12%
O=C(O)c1ccc(-c2noc(-c3ccccc3F)n2)cc1 | 18% | x | -68* | 7%
COc1cccc(Cn2cnc3c(cnn3C(C)(C)C)c2=O)c1 | 18% | x | x | 1%

Compound activity: PubChem, National Center for Advancing Translational Sciences (NCATS)
